Assay results: PubChem BioAssay (EPA / NIEHS)
Several values for one entry are separate records, joined by “and”; a condition that tells them apart may be missing. Identical values can stand only once. Some structures have more than one record in an assay (separate samples or runs), and their calls can disagree. Activity calls are given as the source filed them. Rule for the calls: active = hit-call score of the fitted dose curve at least 0.9, where 1 is the maximum; inconclusive = response in the unintended direction; inactive = score below 0.9.

Assay: LTEA_HepaRG_LDH_cytotoxicity: Cytotoxicity Assessment in the Life Technologies and Expression Analysis (LTEA) Assay (AID 2283563)
Description: LTEA_HepaRG is a cell based, multiplexed-readout assay that uses HepaRG, a human liver cell line, with measurements taken at 48 hours after chemical dosing on a 96-well plate.LTEA_HepaRG_LDH_cytotoxicity is one of 102 assay component(s) measured in the LTEA HepaRG cell culture assay. It is a marker of cell viability / cytotoxicity.Data from the assay component LTEA_HepaRG_LDH_cytotoxicity was analyzed into 1 endpoint. This assay endpoint, LTEA_HepaRG_LDH_cytotoxicity, was analyzed in the positive fitting direction relative to DMSO as the negative control and baseline of activity. Using a type of inducible reporter, measures of mRNA induction for loss-of-signal activity can be used to understand cell death. To generalize the intended target to other relatable targets, this assay endpoint is annotated to the cell cycle intended target family, where the subfamily is proliferation.
A total of 1060 chemcials from the ToxCast library were tested in eight-point concentration-response experiments. Cell culture and cytotoxicity assays were conducted at Thermo Fisher Scientific's Custom Services facility (Madison, WI). A single lot of human HepaRG cells (Thermo Fisher Scientific, Frederick, MD) was used for the cell culture experiments. 96-well format collagen type I coated plates of human HepaRG cells were prepared using established methods. Briefly, cryopreserved HepaRG cells were thawed, plated at a density of approximately 100,000 cells/well in HepaRG Thaw, Plate, and General Purpose media (HPRG770, Thermo Fisher Scientific), and incubated for 48 hours. 0.5% DMSO was selected as vehicle control to balance the requisite need of DMSO in HepaRG cultures to maintain differentiation (for example, baseline metabolism, proportions of hepatocytes vs. cholangiocytes), while enabling further hepatic receptor pathway activation (for example, PXR and CAR) in response to chemical exposure. 48 hours after plating, the culture medium was replaced with HepaRG Serum-Free Incudtion Media. Cells were exposed to each test chemical in duplicate and maintained in CO2 incubators for another 48 hours. Chemical plates were thawed to room temperature and 200x concentrations of treatment groups were prepared. 8-point conentration-reponse curves were made with the highest exposure at 100 uM, followed by half-log dilutions, all in 0.5% DMSO. Each test plate contained variouse controls, induction positive controls (1mM phenobarbital), cytotoxicity positive controls ([…] aflatoxin B1), vehicle controls (0.5% DMSO), and total lysis controls (0.5% DMSO). Cell morphology images were taken using an Essen IncuCyte FLR automated microscope, with six 96-well plates imaged in about 24 minutes. Images were captured and exported and JPEG files. Spent culture media was transfered to black-well plates for the LDH assay, and remaining media was sorted at -80 C for later use. Cells were treated with RLT buffer and frozen until shipped for gene expression analysis. Total RNA was isolated from the cell suspension in 75 uL of Buffer RLT (Qiagen, Germantown, MD 20874) by Quintiles/Expression Analysis (Durham, NC) using a custom isolation procedure. Total RNA from each plate well was transferred to a preamplification plate. Fluidigm's 96.96 Dynamic ArrayTM (Fluidigm, Amsterdam, the Netherlands) technology was used for gene expression analyses by quantitative reverse transcription polymerase chain reaction (qRT-PCR, performed by Quintiles/Expression Analysis, Durham, NC)89. Standard TaqManTM Assays (Applied Biosystems/ThermoFisher Scientific, Foster City, CA) were used to assess the expression of 93 genes selected based on their selectivity and sensitivity to important hepatic receptors known to be modulated by environmental chemicals; importance in human hepatocyte functionality; and hepatotoxicity. […]

| Compound | AC50 | outcome |
| --- | --- | --- |
| Oc1cc(Cl)ccc1Oc1ccc(Cl)cc1Cl | 78.6 µM (active) and 78.2 µM (active) and 78 µM (active) | – |
| CC(C)(C)C(O)/C(=C\c1ccc(Cl)cc1Cl)n1cncn1 (stereo not given) | 72.9 µM (active) | – |
| CC(C)N(C(=O)COc1nnc(C(F)(F)F)s1)c1ccc(F)cc1 | – | inactive |
| COP(=S)(OC)Oc1ccc([N+](=O)[O-])cc1 | – | inactive |
| CC(C)OC(=O)Nc1cccc(Cl)c1 | – | inactive |
| CC1(C)C(C=C(Cl)Cl)C1C(=O)OC(C#N)c1ccc(F)c(Oc2ccccc2)c1 (stereo not given) | – | inactive |
| O=S(=O)(O)C(F)(F)C(F)(F)C(F)(F)C(F)(F)C(F)(F)C(F)(F)C(F)(F)C(F)(F)F | 75.8 µM (active) and 79.2 µM (active) and 75.4 µM (active) | inactive |
| CCN(CC)C(=O)SCc1ccc(Cl)cc1 | – | inactive |
| N#CN | – | inactive |
| CNC(=O)CSP(=S)(OC)OC | – | inactive |
| CCc1ccc(C(=O)NN(C(=O)c2cc(C)cc(C)c2)C(C)(C)C)cc1 | 81.9 µM (active) | – |
| COP(=O)(OC)OC=C(Cl)Cl | – | inactive |
| O=C(O)CCCOc1ccc(Cl)cc1Cl | – | inactive |
| CCCN(CCC)c1c([N+](=O)[O-])cc(C(F)(F)F)cc1[N+](=O)[O-] | – | inactive |
| CCOCN(C(=O)CCl)c1c(C)cccc1CC | 76 µM (active) | – |
| Oc1ccc(Cl)cc1Cc1ccccc1 | 91.5 µM (active) and 93.3 µM (active) and 94.7 µM (active) | – |
| O=C(O)COc1ccc(Cl)cc1Cl | – | inactive |
| CNC(=O)Oc1ccccc1OC(C)C | – | inactive |
| O=S1OCC2C(CO1)C1(Cl)C(Cl)=C(Cl)C2(Cl)C1(Cl)Cl (stereo not given) | 94 µM (active) | – |
| O=C1c2ccccc2C(=O)N1SC(Cl)(Cl)Cl | – | inactive |

| Compound | AC50 | outcome |
| --- | --- | --- |
| CN1CSC(=S)N(C)C1 | – | inactive |
| N#Cc1c(Cl)c(Cl)c(Cl)c(C#N)c1Cl | 50 µM (active) | – |
| ClC1C(Cl)C(Cl)C(Cl)C(Cl)C1Cl (stereo not given) | – | inactive |
| CC(C)(C)C(O)C(Oc1ccc(Cl)cc1)n1cncn1 (stereo not given) | – | inactive |
| O=C(NC(=O)c1c(F)cccc1F)Nc1ccc(OC(F)(F)C(F)OC(F)(F)F)c(Cl)c1 (stereo not given) | – | inactive |
| CCC(C)(NC(=O)c1cc(Cl)c(C)c(Cl)c1)C(=O)CCl (stereo not given) | 77.6 µM (active) | – |
| O=C(O)C(F)(F)C(F)(F)C(F)(F)C(F)(F)C(F)(F)C(F)(F)C(F)(F)F | – | inactive |
| O=[N+]([O-])/N=C1\NCCN1Cc1ccc(Cl)nc1 | – | inactive |
| C#CCN1C(=O)COc2cc(F)c(N3C(=O)C4=C(CCCC4)C3=O)cc21 | – | inactive |
| CCC(C)(C)C(=O)OC1=C(c2ccc(Cl)cc2Cl)C(=O)OC12CCCCC2 | – | inactive |
| CC1(c2ccc(Oc3ccccc3)cc2)OC(=O)N(Nc2ccccc2)C1=O (stereo not given) | 50.2 µM (active) | – |
| CCCN(CCOc1c(Cl)cc(Cl)cc1Cl)C(=O)n1ccnc1 | 36 µM (active) | – |
| COP(=S)(OC)Oc1ccc(SC)c(C)c1 | – | inactive |
| CCC(C)Nc1c([N+](=O)[O-])cc(C(C)(C)C)cc1[N+](=O)[O-] (stereo not given) | – | inactive |
| Cc1[nH]c(=O)n(C(C)(C)C)c(=O)c1Cl | – | inactive |
| O=[N+]([O-])c1c(Cl)c(Cl)c(Cl)c(Cl)c1Cl | – | inactive |
| OCCOc1ccccc1 | – | inactive |
| CNC(=O)/C=C(\C)OP(=O)(OC)OC | – | inactive |
| COc1nn(CSP(=S)(OC)OC)c(=O)s1 | – | inactive |
